A selection: hits, their analogues and other compounds. The true share with any hit is near 10%.
HEK cytotox = kills HEK 293 cells | AID 1345083 | hit rate 6.6% among 94,000 | HEK 293 viability, ATP luminescence (CellTiter-Glo), 48-72 h | Potency, µM (titrated, usually from 115 µM), without a hit: top-dose activity change, negative = cytotoxicity, most hits filed as inhibitors; further: nearly all actives have a fitted effect of over 60% in size
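HEK 293 cells at 250 cells/well were exposed to compounds by pintool transfer for 48 or 72 hr at 37 degree Celsius, 5% CO2. Viability was read as ATP-coupled luminescence with CellTiter-Glo after 10 min at room temperature.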
Luciferase inh = Photinus pyralis luciferase inhibition; Potency, µM (doses to about 115 µM), most hits filed as inhibitors; hit rate 2.5% among 76,000; P08659; purified P. pyralis luciferase, luminescence, biochemical; further: nearly all actives have a fitted effect of over 65% in size
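Luminescence read by CCD imager after adding enzyme (10nM final) to wells holding compound, titrated in qHTS. Substrates 10uM each D-luciferin and ATP; buffer 50mM Tris acetate pH 7.5, 10mM Mg acetate, Tween-20, BSA.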
GPT2 inhibitor = GPT2 alanine aminotransferase inhibition | Q8TD30 | Recombinant GPT2, coupled pyruvate oxidase/HRP Amplex Red fluorescence | Potency, µM (highest dose often 57.7 µM), without a hit: at the highest dose activity change, negative = inhibition, hits mostly inhibitors | hit rate 0.25% among 100,000 | AID 1671188; further: nearly all actives have a fitted effect of over 60% in size
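Fluorescence read-out: pyruvate from GPT2 turnover coupled to pyruvate oxidase, HRP and Amplex Red (0.2mM ThPP, 0.2U/mL PO and HRP, 50uM Amplex final). Substrates 250uM a-KG, 2mM L-alanine; enzyme 10ng/uL; 30 min RT.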
NIH3T3 tox = kills NIH 3T3 cells; NIH 3T3 viability, CellTiter-Glo ATP luminescence, 48-72 h; Potency, µM (doses to about 96.7 µM), for the others: at the top dose activity change, negative = cytotoxicity, actives largely listed as inhibitors; hit rate 4.3% among 94,000; AID 1345082; further: nearly all actives have a fitted effect of over 55% in size
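First NIH 3T3 cells are plated at 400 cells/well; next compound is pinned in; then plates incubate 48 or 72 hr at 37 °C; finally CellTiter-Glo is added and luminescence read after 10 min.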
hNpr1 antagonist = antagonists of human natriuretic peptide receptor Npr1. hit rate 1.6% among 76,000. HEK293 hNpr1 GloSensor cGMP, ANP-stimulated luminescence. Potency, µM (top dose mostly 46.3 µM), inactives show at the highest dose activity change, negative = inhibition, most hits filed as inhibitors. AID 1347048; calls by dose curve; further: nearly all actives have a fitted effect of over 60% in size
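HEK293 cells stably expressing human Npr1 and cGMP GloSensor pGS-40F, loaded 2 h with 2% GloSensor reagent, given compound 30 min at room temperature. Luminescence read before and 20 min after 0.1 nM hNppA.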
Starred values were filed as active, the others as inactive; i = inactive; u = inconclusive; x = not tested or not shown; ! = repeats disagree; [ ] = dose if it differs, or a comment. Unless noted, the call rests on the fitted dose curve; in most records, active means well fitted curve in the direction sought with a large enough effect; inconclusive means small, poorly fitted or top-dose-only effect, or another doubt; inactive means no such curve, though single readings can be large; an effect the other way counts as inactive or inconclusive. On the % scale 0 is the no-effect control and ±100 the full control effect; potency means the concentration at half of the fitted maximal effect.

SMILES	HEK cytotox	Luciferase inh	GPT2 inhibitor	NIH3T3 tox	hNpr1 antagonist
COc1ccc(-c2cc(N3CCCC(NC(=O)c4ccc(C#N)cc4)C3)n[nH]2)cc1 (configuration not stated)	u	u	-6%	-9%	-19%
COCCOCc1nc(C2CCCN2S(=O)(=O)Cc2ccccc2)no1 (configuration not stated)	2%	x	i	-9%	x
COc1ccc(-n2c(=O)c3c(n2Cc2ccccc2)CN(C(=O)COc2ccccc2)CC3)cc1	-7%	i	i	40µM*	-3%
O=S(=O)(c1ccccc1)N1Cc2ccccc2CC2(CCN(Cc3cccnc3)C2)C1 (configuration not stated)	u	x	-6%	u	x
CC(CCn1cccn1)NC(=O)c1ccc(OC2CCN(S(=O)(=O)N(C)C)CC2)cc1 (configuration not stated)	u	i	-23%	-11%	0%
CC(C)c1nncn1C1CCN(S(=O)(=O)c2ccc(Br)cc2)CC1	u	i	i	u	2%
O=C1NCCCc2[nH]c(-c3cnn(-c4cccc(F)c4)c3)nc21	u	22µM*	i	-24%	-21%
CC1(CNC(=O)c2ccc(Cl)s2)CCOCC1	8%	i	-21%	-4%	-1%
CSc1ccc(-c2cccc(C(=O)NCCN[S+](=O)([O-])c3cccc(C(F)(F)F)c3)c2)cc1	u	x	i	u	x
COc1ccc(Nc2ccnc(N3CCCC(C(=O)NCCc4ccc(F)cc4)C3)n2)cc1 (configuration not stated)	32µM*	x	i	25µM*	x
COc1cccc(C2Cn3nnc(-c4nc(-c5ccc(OC)c(F)c5)no4)c3CO2)c1 (configuration not stated)	u	i	3%	u	-8%
CCC(=O)N1CCc2sc(C(=O)NCc3cccs3)cc2C1	-9%	i	i	-29%	0%
O=C1NCCN2CC3(CCN(C(=O)CCCc4ccccc4)CC3)CC12 (configuration not stated)	-13%	x	i	-17%	x
COc1ccc(OCC2(C)COc3ccc(C(=O)Nc4ccn(C)n4)cc3N2)cc1 (configuration not stated)	u	u	-15%[88.5 µM]	u	18µM*
CN1CCCN(C(=O)c2ccc(F)cc2)c2ccccc21	-18%	i	i	u	1%
COCCNC(=O)c1nc2c(o1)CCN(Cc1ccc(F)c(Cl)c1)CC2	u	i	0%[88.5 µM]	u	u
Cc1ccc(NC(=O)C2CCN(C(=O)c3ncn4c3COC(c3ccc(F)cc3)C4)CC2)c(C)c1 (configuration not stated)	1%	35µM*	-7%	i	-4%
N#Cc1ccccc1S(=O)(=O)N[C@H]1CO[C@H]2[C@@H]1OC[C@@H]2n1nnnc1-c1ccccc1	4%	i	4%	-8%	-3%
CC1(C(=O)NC2COC2)CN(Cc2ccccc2)Cc2ccc(Nc3ccccc3)nc21 (configuration not stated)	89µM*	i	-3%[88.5 µM]	40µM*	-2%[70.6 µM]
Cc1cc2c(-c3cccc(CO)c3)nc(-c3c(C)noc3C)cc2[nH]1	u	i	4%[88.5 µM]	35µM*	-12%[70.6 µM]
O=C(c1ccc(C(F)(F)F)cc1)N1CCn2c(nn(-c3ccc([N+](=O)[O-])cc3)c2=O)C1	-4%	i	-11%	u	8%
Cc1cccc(-c2cccc(CN3CCC(NC(=O)c4ccccc4C)CC3)c2)c1	40µM*	x	i	32µM*	x
CCCc1nc(C(=O)NCc2ccc(-n3ccnc3C)cc2)cs1	20µM*	i	-9%	u	-27%
CCCCCC(=O)N1CCC(O)(c2csc(CN3CCN(c4ccccn4)CC3)n2)CC1	u	i	-27%	-4%	-2%
COc1ccc(CN2CCC(CO)(CN3CCCC3)CC2)cc1C	89µM*	i	u	u	-1%
CN(C)C[C@@H]1CN(C2CCOCC2)C[C@H]1NC(=O)c1cc2ccccc2[nH]1	32µM*	i	-17%	u	-19%
Cn1ncc2c(C(=O)NCc3ccc4c(c3)OCO4)cc(-c3ccccc3C(F)(F)F)nc21	35µM*	x	x	u	x

Screens from PubChem.
